Reference: PubChem BioAssay (NCATS)
Records with an inconclusive call do not appear. A call without a number means that no potency is given here. Activity calls are given as the source filed them. Unless noted, the call rests on the fitted dose curve; in most records, active means well fitted curve in the direction sought with a large enough effect; inconclusive means small, poorly fitted or top-dose-only effect, or another doubt; inactive means no such curve, though single readings can be large; an effect the other way counts as inactive or inconclusive.

What was measured:
[1] = qHTS for Inhibitors of Plasmodium falciparum (GB4) proliferation (AID 504315); further: nearly all actives have a fitted effect of over 50% in size; details: P. falciparum GB4 in erythrocytes, SYBR Green DNA, 72 h; series mostly up to 6.7 µM
Summary of the method: (§1)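 Erythrocytes infected with P. falciparum line (0.3% parasitemia, 2.5% hematocrit final) incubated with compounds 72 h at 37 °C, 5% CO2; SYBR Green lysis buffer added, fluorescence read next day. Normalized to 0.29 uM artemisinin and DMSO.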

[2] = qHTS for Inhibitors of Plasmodium falciparum (CP250) proliferation (AID 504320); details: P. falciparum CP250 in erythrocytes, SYBR Green DNA, 72 h; series mostly up to 6.7 µM
Summary of the method: as §1

[3] = target: Atrial natriuretic peptide receptor 1 (Homo sapiens) (UniProt P16066); experiment: Natriuretic polypeptide receptor (hNpr1) antagonism - Pilot CMLD screen (AID 1347052; calls by dose curve;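 further: HEK293 cells with hNpr1 stimulated by hNppA peptide at 0.1 nM; cGMP level read as GloSensor luciferase luminescence after agonist stimulation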); details: HEK293 hNpr1 GloSensor cGMP luminescence, ANP-stimulated; series mostly up to 9.22 µM
[4] = qHTS for Inhibitors of Plasmodium falciparum (7G8) proliferation (AID 504316); further: nearly all actives have a fitted effect of over 65% in size; further: potency means the concentration at half of the fitted maximal effect; details: P. falciparum 7G8 in erythrocytes, SYBR Green DNA, 72 h; series mostly up to 6.7 µM
Summary of the method: as §1

[5] = qHTS for Inhibitors of Plasmodium falciparum (HB3) proliferation (AID 504318); further: nearly all actives have a fitted effect of over 60% in size; further: potency means the concentration at half of the fitted maximal effect; details: P. falciparum HB3 in erythrocytes, SYBR Green DNA, 72 h; series mostly up to 7.21 µM
Summary of the method: as §1

Chain of Atrial natriuretic peptide receptor 1 (Homo sapiens) (P16066 whole entry, looked up): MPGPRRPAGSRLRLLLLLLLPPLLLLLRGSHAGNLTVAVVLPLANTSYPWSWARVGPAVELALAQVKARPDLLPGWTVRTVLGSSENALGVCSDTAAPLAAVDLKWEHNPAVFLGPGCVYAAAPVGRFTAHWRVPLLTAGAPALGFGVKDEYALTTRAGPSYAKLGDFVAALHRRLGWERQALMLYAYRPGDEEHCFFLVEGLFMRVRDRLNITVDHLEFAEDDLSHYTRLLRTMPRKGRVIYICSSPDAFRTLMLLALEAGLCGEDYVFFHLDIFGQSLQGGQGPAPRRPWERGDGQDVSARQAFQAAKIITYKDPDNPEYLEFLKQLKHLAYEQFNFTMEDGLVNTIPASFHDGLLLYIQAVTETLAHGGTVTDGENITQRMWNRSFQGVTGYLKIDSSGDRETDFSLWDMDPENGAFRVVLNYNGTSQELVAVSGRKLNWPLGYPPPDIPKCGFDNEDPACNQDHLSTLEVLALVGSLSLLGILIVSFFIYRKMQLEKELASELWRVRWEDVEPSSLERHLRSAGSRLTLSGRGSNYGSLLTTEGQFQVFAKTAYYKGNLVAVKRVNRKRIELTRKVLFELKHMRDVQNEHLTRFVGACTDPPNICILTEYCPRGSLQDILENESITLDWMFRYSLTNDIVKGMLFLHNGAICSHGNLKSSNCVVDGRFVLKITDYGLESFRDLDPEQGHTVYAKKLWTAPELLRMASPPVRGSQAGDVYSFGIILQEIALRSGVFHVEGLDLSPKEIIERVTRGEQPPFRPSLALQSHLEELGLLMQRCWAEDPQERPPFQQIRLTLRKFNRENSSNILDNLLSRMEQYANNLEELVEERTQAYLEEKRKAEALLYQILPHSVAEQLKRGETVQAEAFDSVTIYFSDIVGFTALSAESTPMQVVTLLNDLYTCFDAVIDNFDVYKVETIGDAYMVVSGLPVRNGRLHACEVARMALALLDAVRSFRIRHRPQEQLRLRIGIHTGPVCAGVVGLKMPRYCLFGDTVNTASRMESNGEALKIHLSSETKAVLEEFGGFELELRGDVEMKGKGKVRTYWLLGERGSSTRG

Compound | Potency [1] | Potency [2] | Potency [3] | Potency [4] | Potency [5]
C[C@H]1C=CCC(=O)NCc2cccc(c2)CNC(=O)N[C@@H]1c1ccccc1 | inactive | inactive | inactive |  | 
COC(=O)C1=C(C(=O)OC)[C@@H]2N(C)c3ccc(OC)cc3[C@@]23C[C@@H](C(=O)OC)N(C(=O)N2CCNC2=O)C3=N1 | inactive | inactive | inactive |  | 
C=C(C(=O)C(C)(C)O)C(O)c1ccc([N+](=O)[O-])cc1 (stereo unspecified) | inactive | inactive | inactive |  | 
COc1ccc(O[C@H]2C=C[C@@H](c3ccccc3)O[C@H]2COC(=O)CCC(C)=NO[C@H](C)c2cn([C@@H]3COC[C@@H]3O)nn2)cc1 | inactive | inactive | inactive |  | 
O=C1CCCC2=C1[C@H]1O[C@](c3ccsc3)(Cc3c1ccc1ccccc31)O2 | inactive | inactive | inactive |  | 
COc1cccc2c1[C@H](C=Cc1ccccc1)[C@@H]([C@H](O)CN=[N+]=[N-])OC2 | inactive | inactive | inactive |  | 
COC(=O)[C@@H]1CC23C(=NC(c4ccc([N+](=O)[O-])cc4)=C(C(F)(F)F)[C@@H]2N(C)c2ccccc23)N1C(C)=O (stereo partly specified) | inactive | inactive | inactive |  | 
COc1ccc2c(c1)O[C@@H](c1cccc(C(F)(F)F)c1)[C@H](OC(=O)Nc1cc(OC)c(OC)c(OC)c1)C2=O | inactive | inactive | inactive |  | 
C[C@@H]1CC[C@H]2C(=O)N(Cc3cccc([N+](=O)[O-])c3)C[C@H](O)CN2[C@@H]1c1cccc(Br)c1 | inactive | inactive | inactive |  | 
CC1=C[C@@H](COCc2ccccc2)O[C@@]2(C1)C(=O)N(CC1CC1)c1ccccc12 | inactive | inactive | inactive |  | 
COC1=C[C@@H](C(=O)N[C@H]2CCCC[C@H]2NC(C)=O)[C@]2(C)Cc3ccccc3[C@H]2CC1=O | inactive | inactive | inactive |  | 
CCCCCCCc1cc2ccccc2c2c(C=O)c(CCCC)c(C(=O)OC)n12 | inactive | inactive | inactive |  | 
Cc1cc2c(c(=O)n1Cc1ccccc1)[C@H]1O[C@](CCCCN3C(=O)c4ccccc4C3=O)(Cc3cc(C#N)ccc31)O2 | inactive | inactive | inactive |  | 
COC1=C(C(=O)c2ccccc2)C(=O)[C@@]2(CC=C(C)C)CC(C#N)C[C@@]1(CC=C(C)C)C2=O (stereo partly specified) | inactive | inactive | inactive |  | 
COC(=O)CC=C[C@@H](C)[C@@H](C=NOC[C@H]1O[C@H](c2ccccc2)C=C[C@H]1Oc1ccc(OC)cc1)N[S+](=O)([O-])c1ccc(C)cc1 | inactive | inactive | inactive |  | 
CCOC(=O)CCN1C(=O)[C@@H]2[C@H]3[C@H](O)[C@H](O)CC(=NOCc4ccccc4)[C@@H]3CC[C@H]2C1=O | inactive | inactive | inactive |  | 
CC(C)=CCCC(C)=CCON=C1C[C@@H](O)[C@@H](O)[C@@H]2[C@H]3C(=O)N(Cc4ccc5c(c4)OCO5)C(=O)[C@@H]3CC[C@H]12 | inactive | inactive | inactive |  | 
COc1ccc([C@]23Cc4c(ccc5ccccc45)[C@H](O2)C2=C(CCCC2=O)O3)cc1 | inactive | inactive | inactive |  | 
CCN1C(=NCc2ccc(OC)cc2)NC(c2ccccc2)C(C(=O)OC)=C1C (stereo unspecified) |  | inactive | inactive | inactive | inactive
COC(=O)C1=C(C(=O)OC)[C@@H]2N(Cc3ccccc3)c3ccccc3[C@@]23C[C@@H](CO)N(C(=O)CC(C)C)C3=N1 |  |  | inactive | 1.69 µM (active) | 
CC#CCN1c2ccccc2[C@]23CCC(=O)N(Cc4ccco4)C2=NC(C(=O)OC)=C(C(=O)OC)[C@H]13 |  |  | inactive | 1.69 µM (active) | 
C[C@H]1[C@@H](C(=O)N2CCCC2)CC(=NOCc2ccccc2)C(=NOCc2ccccc2)C[C@H]1c1ccccc1 |  |  | inactive | 0.478 µM (active) | 1.69 µM (active)

Compound | Potency [1] | Potency [2] | Potency [3] | Potency [4] | Potency [5]
CCc1cc2c(nc1CC)CCN(CCC(C)=NOC[C@H]1O[C@H](c3ccccc3)C=C[C@H]1Oc1ccc(OC)cc1)C2 |  |  | inactive | 1.69 µM (active) | 
C=CCN=C1NC(c2cccc(C(F)(F)F)c2)C(C(=O)OC)=C(C)N1Cc1ccccc1 (stereo unspecified) |  |  | inactive | inactive | inactive
COc1cccc(CO[C@H]2C=C[C@@H](c3ccccc3)O[C@H]2CBr)c1 |  | inactive | inactive | inactive | inactive
Cc1ccccc1Nc1oc(-c2ccccc2)nc1C(C)(C)C |  |  | inactive | 1.9 µM (active) | 1.69 µM (active)
CCOC(=O)OC[C@H]1O[C@H](c2ccc(C(C)=O)cc2)C=C[C@H]1Oc1ccc(-c2ccccc2)cc1 |  |  | inactive | 1.51 µM (active) | 
C=C(C)[C@@H]1CC2=C(OC)C(CC=C(C)C)(CC=C(C)C)C(=O)C(C(=O)c3ccccc3)=C2O1 |  |  | inactive | 1.69 µM (active) | 
COC(=O)[C@@H]1CC[C@H](C)[C@@H](c2ccc(C)cc2)N1C(=O)c1ccc(C=NOC[C@H]2O[C@H](c3ccccc3)C=C[C@H]2Oc2ccc(OC)cc2)cc1 |  |  | inactive | inactive | 
COC(=O)C1=C(C)N(Cc2ccccc2)C(=NCC(C)C)NC1c1cccc(F)c1 (stereo unspecified) |  |  | inactive | inactive | inactive
Oc1ccc2c(c1-c1c(O)c(Br)cc3c1CCCC3)CCCC2 | inactive | inactive | inactive |  | 
COc1ccc(O[C@H]2C=C[C@@H](c3ccccc3)O[C@H]2COC(=O)CCC(C)=NO[C@H](C)CN2CCCc3nc(C)c(C)cc32)cc1 |  |  | inactive | 1.9 µM (active) | 
COc1ccc(O[C@H]2C=C[C@@H](c3ccccc3)O[C@H]2COC(=O)CCC(C)=NOC[C@@H](C)[C@H](OCc2ccccc2)C(C)C)cc1 |  |  | inactive | 1.9 µM (active) | 
C[C@@H]1CC2=CCCC2[C@]2(O1)C(=O)N(CC1CC1)c1cccc(Br)c12 (stereo partly specified) |  | inactive | inactive | inactive | inactive
CCCCCCc1cc2cc(OC)c(OC)cc2c2c(C(=O)OC)c(C(=O)OC)c(C(=O)OC)n12 |  |  | inactive | 1.9 µM (active) | 
COc1ccc([C@]23Cc4cc(OC)c(OC)cc4[C@H](O2)C2=C(CC(C)(C)CC2=O)O3)cc1 | inactive | inactive | inactive |  | 
O=C1C2=C(C(=O)c3ccccc31)[C@H]1O[C@](c3ccsc3)(Cc3ccccc31)O2 |  |  | inactive | 1.9 µM (active) | 1.9 µM (active)
CC1(C)CC(=O)C2=C(C1)O[C@@]1(CCCCN3C(=O)c4ccccc4C3=O)Cc3ccccc3[C@H]2O1 |  |  | inactive | 1.51 µM (active) | 1.51 µM (active)
CCN1C(N(C)CCc2ccc(Br)cc2)=NC(c2ccccc2)C(C(=O)OC)=C1C (stereo unspecified) |  |  | inactive | inactive | inactive
C[C@H]1C=CCC(=O)N[C@@H](c2ccccc2)[C@@H](C)C=CCC(=O)N[C@@H]1c1ccccc1 |  | inactive | inactive | 0.426 µM (active) | 1.51 µM (active)
O=C(N[C@H](c1cccc(Br)c1)[C@@H]1CCCC=C1c1ccccc1)C(F)(F)F |  |  | inactive | inactive | 
CCCNC(=O)OC[C@H]1O[C@H](CCON=C(C)CCN2CCCCc3nc(C)c(C)cc32)C=C[C@H]1Oc1ccc(OC)cc1 |  |  | inactive | 1.9 µM (active) | 2.82 µM (active)
COC(=O)C1=C(C)N(Cc2ccccc2)C(=NCCc2ccc([N+](=O)[O-])cc2)NC1c1cccc(F)c1 (stereo unspecified) |  |  | inactive | 2.69 µM (active) | inactive
CCCC[C@]12Cc3cc(OC)c(OC)cc3[C@H](O1)c1c(cc(-c3ccccc3)oc1=O)O2 |  |  | inactive | 1.51 µM (active) | 

Compound | Potency [1] | Potency [2] | Potency [3] | Potency [4] | Potency [5]
COC(=O)C1=C(C)N(Cc2ccccc2)C(=NCCc2ccc(O)cc2)NC1c1ccc(Br)cc1 (stereo unspecified) |  |  | inactive | inactive | inactive
CC1=CC[C@@H](COc2ccccc2)O[C@@]2(C1)C(=O)N(Cc1ccc(F)cc1)c1ccccc12 | inactive | inactive | inactive |  | 
COc1ccccc1C=CC1=CC2(C)CC1(C)C(c1ccccc1OC)CC2=O (stereo unspecified) |  |  | inactive | 1.69 µM (active) | 1.69 µM (active)
C=C(C[C@@]1(C(=O)OC)C=C[C@@H](C)[C@H](c2ccccc2Br)N1C(=O)C(F)(F)F)c1ccccc1 |  |  | inactive | 1.9 µM (active) | 
CC(C)(C)Nc1oc(-c2ccccc2)nc1C=Cc1ccccc1 |  |  | inactive | 1.51 µM (active) | 1.69 µM (active)
Brc1ccc2c(c1)c1cc(Br)ccc1n2CC1CO1 (stereo unspecified) |  |  | inactive | 1.69 µM (active) | 
C[C@@H]1CC[C@H]2C(=O)O[C@H](COc3ccc(C(C)(C)C)cc3)CN2[C@@H]1c1ccc(Br)cc1 |  |  | inactive | inactive | inactive
COC(=O)C1=C(C)N(Cc2ccccc2)C(=NCCCCO)NC1c1cccc(F)c1 (stereo unspecified) |  | inactive | inactive | inactive | inactive
COc1ccc(O[C@H]2C=C[C@@H](c3ccccc3)O[C@H]2CON=C(C)CCN2CCCc3nc(C)c(C)cc32)cc1 |  |  | inactive | 1.51 µM (active) | 3.29 µM (active)
CCCCCCCc1cc2ccc(F)cc2c2c(C(=O)OC)c(C(=O)OC)c(C(=O)OC)n12 |  |  | inactive | inactive | 
CC(CCN1CCCc2nc(C)c(C)cc21)=NO[C@H](C)c1cn([C@H](CO)Cc2ccccc2)nn1 |  |  | inactive | 1.51 µM (active) | 
CC12C=C(C=Cc3ccc(Br)cc3)C(C)(C1)[C@H](c1ccc(Br)cc1)CC2=O (stereo partly specified) |  |  | inactive | 1.69 µM (active) | 1.69 µM (active)
C=C[C@H]1CCC=C2C(=O)CCC[C@H]21 |  |  | inactive | 1.9 µM (active) | 
CC1=C[C@@H](COc2ccccc2)O[C@@]2(C1)C(=O)N(Cc1ccccc1)c1ccccc12 |  | inactive | inactive | 0.757 µM (active) | inactive
C=CCC12OC3(OC)CC1[C@H](C)[C@@H](c1ccccc1)C2[C@]3(O)CC=C (stereo partly specified) |  | inactive | inactive | inactive | inactive
COC(=O)N1C(C=CC=Cc2ccc(OC)cc2)=Cc2ccccc2C1CC(C)=O (stereo unspecified) |  | inactive | inactive | 1.51 µM (active) | 
COC(=O)C1=C(C)N(Cc2ccccc2)C(=S)NC1c1cccc(C(F)(F)F)c1 (stereo unspecified) |  | inactive | inactive | inactive | inactive
CCC(=O)N1C2=C(c3ccccc3[C@@H]1CC(=O)Nc1ccc3ccccc3c1)[C@H]1C(=O)N(c3ccccc3)C(=O)[C@@H]1[C@H](C)C2 |  | inactive | inactive | 1.51 µM (active) | 
CCc1cc2c(nc1CC)CCN(CCC(C)=NO[C@H](C)c1cn([C@H](CO)Cc3ccccc3)nn1)C2 |  | inactive | inactive | 1.51 µM (active) | 
COC(=O)c1ccc(CN2C(=O)[C@@]3(CC(C)=CC[C@@H](C)O3)c3ccccc32)cc1 |  | inactive | inactive | inactive | inactive
CCOC(=O)C1=CN(CCC=C(C)C)C(=O)N(C(C)=O)C1c1ccccc1 (stereo unspecified) |  | inactive | inactive | inactive | 
COc1cccc([C@@H]2[C@H](C)C[C@H]3CC(=O)N4[C@H](CC(=O)N32)C[C@@H](C)[C@@H]4c2cccc(OC)c2)c1 |  | inactive | inactive | 1.51 µM (active) | 
